Compound activity deposited in PubChem by National Center for Advancing Translational Sciences (NCATS).
Sampled rows, rich in hits. Any-hit rate of the full collection: about 2.2%.
IL2 activator = IL-2 activation; IL-2 activation reporter assay, cell-based qHTS; stimulated with anti-CD3/CD4/CD28 beads; in transgenic mouse T cells; activation, % (series mostly up to about 46 µM); actives 0.065% (n = 360,000); AID 652025; in the data active = activation above about 50%; inconclusive = mostly about 30% to 49%; note: 0% is about no effect
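EGFP and DsRed fluorescence is measured by plate cytometry in unstimulated transgenic mouse T cells exposed to compound for 60 minutes, then stimulated 18 hours at 37 degrees C with anti-CD3/anti-CD4 beads plus anti-CD28.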
TrxR1 substrate = is turned over as a substrate by rat TrxR1; O89049; purified TrxR1 substrate turnover, NADPH consumption readout; Potency, µM (highest dose often 114 µM), for the others: at the top dose activity change, negative = substrate turnover; actives 0.01% (n = 390,000); AID 588456; note: potency is the fitted concentration of half-maximal effect; % is set by controls: 0 for no effect and ±100 for the full control effect; nearly all actives have a fitted effect of over 50% in size
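Rat TrxR1, dispensed at 90 nM, was prereduced with 400 uM NADPH (final) for 5 min at ~22 deg C, then incubated with compound 15 min before 400 uM selenite. A first-read NADPH fluorescence drop versus no-compound background flagged substrates.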
rTrxR1 inhibitor = rat TrxR1 inhibition; AID 588453; recombinant rTrxR1, NADPH fluorescence consumption, selenite substrate; O89049; Potency, µM (titrated, usually from 114 µM), for the others: top-dose activity change, negative = inhibition, hits mostly inhibitors; actives 1% (n = 390,000); note: potency is the fitted concentration of half-maximal effect; % is set by controls: 0 for no effect and ±100 for the full control effect; nearly all actives have a fitted effect of over 65% in size
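Rat TrxR1 (90 nM in the dispensed reagent) was pre-reduced with 400 uM NADPH for 5 min at room temperature, then incubated with compound for 15 min. After 400 uM selenite was added, NADPH fluorescence (Ex 340/Em 450 nm) was followed for 8 min.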
BRCA1 expr up = increases BRCA1 expression; MCF7-BRCA1-FFLuc reporter, luminescence, 48 h; response scale: scaled: vehicle 0%, 10 µM genistein 100%; Potency, µM (top dose mostly 46.1 µM), for inactives: at the top dose activation, actives largely listed as activators; actives 1.1% (n = 380,000); note: potency is the fitted concentration of half-maximal effect; nearly all actives have a fitted effect of over 80% in size
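First, MCF7-BRCA1-FFLuc cells (2000/well) attach for 2 h; next, compounds are pin-added and incubated 48 h at 37 °C; finally, luciferase reagent is added and luminescence read after 15 min.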
IDH1 R132H inh = blocks human mutant IDH1 R132H enzyme; Potency, µM (top dose mostly 76.6 µM), for the others: at the top dose activity change, negative = inhibition, actives largely listed as inhibitors; AID 602179; IDH1-R132H enzyme, NADPH consumption, diaphorase/resazurin fluorescence; O75874; actives 0.093% (n = 390,000); note: potency is the fitted concentration of half-maximal effect; % is set by controls: 0 for no effect and ±100 for the full control effect; nearly all actives have a fitted effect of over 65% in size
Target sequence (O75874 whole entry R132H, stated change not applied): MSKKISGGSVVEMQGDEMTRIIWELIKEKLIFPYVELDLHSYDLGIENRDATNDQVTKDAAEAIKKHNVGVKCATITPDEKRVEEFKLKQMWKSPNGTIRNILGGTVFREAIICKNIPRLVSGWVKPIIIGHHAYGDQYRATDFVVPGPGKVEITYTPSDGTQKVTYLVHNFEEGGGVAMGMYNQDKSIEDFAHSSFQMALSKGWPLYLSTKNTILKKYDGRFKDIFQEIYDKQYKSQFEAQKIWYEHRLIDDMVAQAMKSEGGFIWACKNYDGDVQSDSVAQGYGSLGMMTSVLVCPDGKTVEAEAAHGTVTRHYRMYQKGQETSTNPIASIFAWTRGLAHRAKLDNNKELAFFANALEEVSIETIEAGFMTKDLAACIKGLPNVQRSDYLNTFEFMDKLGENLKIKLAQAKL
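IDH1-R132H (0.5 ug/mL dispensed) in pH 7.5 Tris buffer was preincubated 30 min with compound, then given a substrate mix of 0.016 mM NADPH and 2 mM alpha-KG for 80 min at room temperature; remaining NADPH was read by diaphorase/resazurin fluorescence.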
Giardia killer = Giardia lamblia killing. actives 0.15% (n = 340,000). activity change, % at 7.66 µM, hits read low. Giardia lamblia trophozoite viability; in the data active = activity change below about -80%; inconclusive = between about -30% and that limit;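 note: parasites exposed to compound for two days anaerobically before the ATP read; % is set by controls: 0 for no effect and ±100 for the full control effect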
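Giardia trophozoites, 100 cells per well, were exposed to compounds for 48 hrs at 37 deg C under anaerobic conditions; viability was then read as ATP content by bioluminescence after 15-30 min at room temperature.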
An asterisk follows results filed as active; ? = inconclusive; . = not tested or not shown; ! = not confirmed by another sample; [ ] = dose if it differs, or a comment. Unless noted, calls come from the whole dose curve; as a rule, active = well fitted curve in the direction sought with a large enough effect; inconclusive = small, poorly fitted or top-dose-only effect, or another doubt; inactive = no such curve, though single readings can be large; an effect the other way counts as inactive or inconclusive.

SMILES	IL2 activator	TrxR1 substrate	rTrxR1 inhibitor	BRCA1 expr up	IDH1 R132H inh	Giardia killer
Cc1ccccc1Oc1cc(-n2ncc(Cl)c(Cl)c2=O)ncn1	0	3%	0.79µM*	-106%	-4%	-17
CN1C(=O)CSc2ccc(NC(=O)Nc3ccccn3)cc21	-2	5%	8%	4µM*	1%	0
CC(=O)c1ccc(N2CCN(C(=O)NCc3noc4ccc(C)cc34)CC2)cc1	.	-1%	17%	.	-3%	.
CC(NC(=O)c1sc2ncccc2c1-n1cccc1)c1ccccc1 (stereo not given)	.	5%[57.1 µM]	30%[57.1 µM]	.	-3%	.
COc1cc2c(C(F)(F)F)c(-c3ccsc3)oc(=O)c2cc1OC	0	-1%	20%	8%	8%	53
O=C(Nc1ccc(N2CCN(C(=O)c3ccccc3)CC2)cc1)c1ccc([N+](=O)[O-])o1	0	-12%	-28%	-60%	0%	-100*
CCCCN(CC)CCNC(=O)CCn1cnc2onc(-c3ccc(F)cc3)c2c1=O	.	-3%	11%	.	0%	.
CC1(C)Cc2c(C#N)c(OCC(=O)c3ccc(Cl)cc3)nc(-c3ccoc3)c2CO1	1	3%	-25%	-6%	-4%	-4
Cc1c(C(=O)N2CCC(C)CC2)c(S(=O)(=O)Nc2cccc(C#N)c2)c(C)n1C	.	16%[57.1 µM]	29%[57.1 µM]	.	11%	.
O=C(c1ccc2c(c1)N(Cc1ccc(Cl)cc1)C(=O)c1ccccc1S2(=O)=O)N1CCCCCC1	.	-3%	11%	-56%	8%	.
CC(=O)Oc1ccc(N2C(=O)CCC2=O)cc1	-3	7%[57.1 µM]	7%[11.4 µM]	-12%	1%	-5
O=C(OCC(=O)N1CCOCC1)c1ccccc1Br	0	0%	0%	86%	-1%	-1
Cc1cccc(OCCSc2nc(N)cc(N)n2)c1	-3	-15%	40µM*	80%	0%	-22
Cn1c(NC(=O)CCC2CCCCC2)cc(=O)n(C)c1=O	-1	4%	22%	2.2µM*	5%	?
COc1cc(N)c(N)cc1OC	.	7%	12%	.	.	.
COc1ccc(OC)c(NC(=O)c2c(NCc3cccs3)sc3c2CCCCC3)c1	.	0%[57.1 µM]	?	.	9%	.
COC(=O)c1ccccc1NC(=O)/C=C/c1ccco1	0	-17%	?	-71%	6%	-19
Clc1ccc(OCc2nc3ccccc3[nH]2)cc1	-1	10%	16%[57.1 µM]	3.2µM*	-1%	-25
CCN(CC)CCN(C)c1ccc(/C=C/c2ccnc3ccccc23)cc1	.	-3%	-4%	.	.	.
COC(=O)C(Cc1ccc(OC(=O)c2ccc(C(F)(F)F)cc2)cc1)N1Cc2ccccc2C1=O (stereo not given)	-3	-13%[57.1 µM]	17%[57.1 µM]	11µM*	3%	-3
CN(CCCC1CCCC1)C(=O)CC1C(=O)NCCN1Cc1cccc(F)c1F (stereo not given)	0	9%	40µM*	-27%	12%	-7
Cc1cc(NC(=O)c2ccc(NC(=O)C3CCCO3)cc2)ccc1Br (stereo not given)	1	-4%	10%	1.1µM*	-2%	0
S=C(c1ccc(-c2ccc(Cl)cc2Cl)o1)N1CCCC1	1	-2%	-6%	49%	13%	14
CCC(=O)N1N=C(c2ccc(C)o2)CC1c1ccc(N(C)C)cc1 (stereo not given)	0	-8%	5%	63%	-10%	-8
NC(=O)c1c(N)sc2c1CCC2	0	-6%	50µM*	30%	-4%	-17
SMILES	IL2 activator	TrxR1 substrate	rTrxR1 inhibitor	BRCA1 expr up	IDH1 R132H inh	Giardia killer
CC1CCN(C(=O)COC(=O)c2ccc3c(c2)OCCO3)CC1	0	-2%	-5%	?	-1%	0
CN(C)/C=C/C(=O)c1cnc(-c2ccccc2Cl)s1	0	-8%	-10%	6.3µM*	-7%	-9
O=[N+]([O-])c1ccc(/C=N/Nc2ccccn2)cc1	-2	-4%	18%	1.4µM*	1%	-17
CCOC(=O)c1cn2nc(SCc3ccccc3)nc2nc1C	3	3%[57.1 µM]	-2%[57.1 µM]	11µM*	4%	-17
N#Cc1ccc2sn(-c3ccccc3)c(=O)c2c1	1	.	.	11µM*	-2%	.
COc1ccccc1CN1CC(C(=O)NCCc2ccc(C)o2)CCC1=O (stereo not given)	-1	1%	50µM*	-17%	4%	-11
CC(C)c1ccc(CNc2ncccn2)cc1	1	-4%[57.1 µM]	12%[57.1 µM]	11µM*	2%	-6
C#CCNC(=O)C1=C[C@@H](C)[C@H](CCCO)[C@@H](OCC)O1	0	-2%[57.1 µM]	18µM*	5%	4%	12
CC(=O)Nc1ccc2nc(NC(=O)c3cccs3)sc2c1	-2	7%	16%	10%	6%	-12
COc1ccc(S(=O)(=O)Cc2ccc(C(=O)N3CCOCC3)o2)cc1	-3	4%	35µM*	2%	7%	6
CCCn1cc(S(=O)(=O)c2ccccc2)c(=O)c2cc(F)c(N3CCCCC3)cc21	.	4%	8%	.	-4%	.
CCN(CC)c1ccc(NS(=O)(=O)c2cc(-c3onc(C)c3C)ccc2OC)c(C)c1	.	0%[57.1 µM]	13%[57.1 µM]	.	-3%	.
CCOc1ccc(N(Cc2cc3cc(C)ccc3[nH]c2=O)C(=O)c2cccc(Cl)c2)cc1	.	3%	12%	.	-16%	.
CCC1CN(C(=O)N2CCC(C(=O)NCc3cccc(F)c3)CC2)c2cc(C)ccc2O1 (stereo not given)	.	7%[11.4 µM]	-1%	.	-11%	.
O=C(Cn1cnc2c(oc3nc4c(cc32)CCCC4)c1=O)Nc1ccccc1	1	7%	22%	16%	-4%	21
C=CCn1c(SCc2nc3ccccc3nc2C)nnc1-c1ccoc1C	1	0%	45µM*	4%	-2%	4
CS(=O)(=O)c1nc(-c2ccc(F)cc2)cc(C(F)(F)F)n1	-4	18%	18µM*	-100%	10%	-14
CN(Cc1ccccc1)/[N+]([O-])=N/Oc1ccc([N+](=O)[O-])cc1[N+](=O)[O-]	.	-4%	2.8µM*	-47%	.	.
Cc1ccc(OC(=O)COc2ccccc2C)cc1	1	11%	26%	0%	5%	-14
